Active and inactive are the calls of the source.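 The calls were made as follows: active = high combined rank on largest and smallest cell-count-weighted shift across three tests, rank score above 45, floors 50 and 25 (some results past the limit were not filed as active); inactive = the rest.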
Assay: LNCaP granularity increase inducers, single-point recheck – cell-based, side scatter shift, flow cytometry, confirmation (AID 1069);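 also: LNCaP human prostate cancer cells in low-serum medium with charcoal-stripped FBS; percent of cells with raised granularity gated so DMSO controls show 10%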
Settings: LNCaP differentiation, 4 d, stronger effect = higher value

| SMILES | side scatter shift (at 100 µM) | side scatter shift (side scatter shift, at 10 µM) |
| --- | --- | --- |
| COC(=O)C1=C(C)N=c2s/c(=C/c3cccs3)c(=O)n2C1c1cccs1 (stereo not given) | 32.8% (inactive) | 12.7% |
| COc1ccc(N2CCN(CCCNC(=O)c3cc4sccc4n3C)CC2)cc1 | 51.6% (active) | 6.5% |
| COc1cc(C2C3=C(Nc4ncnn42)c2ccccc2CC3)cc(OC)c1OC (stereo not given) | 11.2% (inactive) | 4.5% |
| COc1ccc(N2CCN(CCCNC(=O)CCCn3c(=O)[nH]c4ccsc4c3=O)CC2)cc1 | 7.7% (inactive) | 20.6% |
| CCCNC(=O)C1CN(S(=O)(=O)c2ccccc2)CCN1S(=O)(=O)c1ccccc1 (stereo not given) | 13.3% (inactive) | 8% |
| Cc1ccc(C)c(N2CCN(CCCNC(=O)Cn3cc4c(n3)CCC(C)C4)CC2)c1 (stereo not given) | 20% (inactive) | 25.6% |
| Cc1ccc(NC(=O)N2CCCN(Cc3ccc(F)cc3)C2)cc1C | 15.4% (inactive) | 28.2% |
| O=C(CCNC(=O)Cn1ccc2ccccc2c1=O)NCCCN1CCN(c2ccccc2F)CC1 | 35.7% (inactive) | 6.15% |
| COc1cc2c(C(=O)NCCCN3CCN(c4cccc(Cl)c4)CC3)cn(C)c(=O)c2cc1OC | 53.3% (inactive) | 15.4% |
| O=C(NCCCN1CCN(c2cccc(Cl)c2)CC1)c1ccc(N2CCCC2=O)cc1 | 7.7% (inactive) | 10.1% |
| CC(=O)c1cccc(NC2c3ccccc3C(=O)N2Cc2ccc3c(c2)OCO3)c1 (stereo not given) | 24% (inactive) | 4.25% |
| Cc1cc(C)nc(N2CCC(C(=O)Nc3ccc(Oc4ccccc4)cc3)CC2)n1 | 44.1% (inactive) | 3.05% |
| C=C(C)Cn1c(-c2ccccc2)nc2ccccc21 | 6.3% (inactive) | 4.15% |
| COc1ccc(-c2cc(C(F)(F)F)nc(N3CCN(Cc4ccccc4)CC3)n2)cc1OC | 51.3% (active) | 5.3% |
| COc1ccc(Nc2nc(N)nc(CN3CCC(Cc4ccccc4)CC3)n2)cc1 | 16.7% (inactive) | 33.3% |
| CN1CCN(c2oc(COc3ccc(-c4ccccc4)cc3)nc2C#N)CC1 | 40% (inactive) | 10.8% |
| COc1ccc(CCNC(=O)C2CCN(Cc3nc(-c4ccccc4F)oc3C)CC2)cc1OC | 9% (inactive) | 8.85% |
| COc1ccc(CCNC(=O)C2CCCN(Cc3nc(-c4cccc(Cl)c4)oc3C)C2)cc1OC (stereo not given) | 28.6% (inactive) | 3.85% |
| CCN(CC)CCNC(=O)c1cc2c(-c3ccc(Cl)cc3)nn(C)c2s1 | 24% (inactive) | 64.8% |
| Cc1ccc2c(c1)NC(=O)C(CC(=O)NCCCN1CCN(c3cc(Cl)ccc3C)CC1)O2 (stereo not given) | 0% (inactive) | 7.35% |
| COc1ccc(CCNC(=O)C2CCN(Cc3nc(-c4cccc(Cl)c4)oc3C)CC2)cc1OC | 20% (inactive) | 12.2% |
| Cc1ccccc1-c1nc(CN2CCC(C(=O)NCC3CCCO3)CC2)c(C)o1 (stereo not given) | 22.5% (inactive) | 7.1% |
| COc1ccc(-c2coc3c(CN4CCCCC4)c(O)c(CN4CCCCC4)c(O)c3c2=O)cc1 | 28.6% (inactive) | 3.3% |
| CCN(CC)CCNC(=O)c1nn(-c2ccc(C)cc2)c(=O)c2c1c1ccccc1n2C | 50% (inactive) | 5.55% |
| COC(=O)c1cc2oc3ccccc3c2n1CC(=O)Nc1ccccc1OC | 18.9% (inactive) | 8.8% |
| c1cncc(-c2nc3ccccc3o2)c1 | 10.2% (inactive) | 2.9% |
| CCN1CCCC1CNC(=O)c1cc2c(-c3cccc(OC)c3)nn(C)c2s1 (stereo not given) | 40% (inactive) | 12.8% |

| SMILES | side scatter shift (at 100 µM) | side scatter shift (side scatter shift, at 10 µM) |
| --- | --- | --- |
| O=c1cc(-c2ccccc2)[nH]c2ccccc12 | 22.2% (inactive) | 9.15% |
| Cc1ccc(NC(=O)CCNS(=O)(=O)c2ccc3c(c2)oc(=O)n3C)c(C)c1 | 1.7% (inactive) | 5.85% |
| CCOc1cccc2cc(-c3cn4cc(C)ccc4n3)c(=O)oc12 | 43.1% (active) | 2.1% |
| Nc1ccc(-c2nc3c(Cl)c(N)ccc3[nH]2)cc1 | 20.2% (inactive) | 4.7% |
| O=C(NCCCN1CCOCC1)c1cc2c(s1)CSC2 | 13.1% (inactive) | 9.2% |
| CCOC(=O)c1ccc(-c2n[nH]c(=O)c3ccccc23)cc1 | 10.7% (inactive) | 3.3% |
| Cn1nc(-c2ccc(Cl)cc2)c2cc(C(=O)NCCCN3CCOCC3)sc21 | 63.6% (active) | 27.4% |
| N#C/C(=C\c1ccc(O)c(O)c1)C(=O)NCCCc1ccccc1 | 28.9% (inactive) | 7.05% |
| Cc1ccccc1-c1nc(CN2CCC(C(=O)NCc3cccnc3)CC2)c(C)o1 | 36.9% (inactive) | 1.35% |
| COCCn1cc(C(=O)N2CCCC(C)C2)c2c3ccccc3n(C)c2c1=O (stereo not given) | 22.8% (inactive) | 3.2% |
| O=C1c2ccccc2C(Nc2ccc3c(c2)OCO3)N1Cc1ccc2c(c1)OCO2 (stereo not given) | 23.6% (inactive) | 6.65% |
| Cc1cccc(-c2nc(CN3CCCC(C(=O)NC4CCCC4)C3)c(C)o2)c1 (stereo not given) | 13.8% (inactive) | 8.5% |
| Cn1c(=O)[nH]c(=O)c2c1nc(Br)n2CCCSc1nc2ccccc2o1 | 0% (inactive) | 8% |
| CC(C)(C)OC(=O)N1CCC(C(=O)N2CCCCCC2)CC1 | 16.1% (inactive) | 7.5% |
| CN(C)CCCN1c2ccccc2CCc2ccc(Cl)cc21 | 20.9% (active) | 48.4% |
| O=C(CSc1nc2c(c(=O)n1-c1ccc(F)cc1)SCC2)NCC1CCCO1 (stereo not given) | 19.8% (inactive) | 3.9% |
| Cc1oc(-c2ccc(Cl)cc2)nc1CN1CCCC(C(=O)NCCCN2CCCC2=O)C1 (stereo not given) | 14% (inactive) | 13.6% |
| COC(=O)Nc1sccc1C(=O)Nc1sccc1C(=O)OC | 18.8% (inactive) | 8.85% |
| COc1ccc(CCNC(=O)C2CCCN(Cc3nc(-c4ccccc4C)oc3C)C2)cc1OC (stereo not given) | 25% (inactive) | 5.4% |
| CCCCn1c2c(c3ccccc31)CCc1nonc1-2 | 20.1% (inactive) | 2.8% |
| CCOC(=O)C1CCCN(C(=O)Cn2cccc2C(=O)c2ccccc2)C1 (stereo not given) | 6% (inactive) | 2.5% |
| Cc1cc(N2C(=O)C3C4C=CC(C4)C3C2=O)ccc1Br (stereo not given) | 9.6% (inactive) | 16.5% |
| Cc1ccccc1-c1nc(CN2CCC(C(=O)N3CCN(c4ccccn4)CC3)CC2)c(C)o1 | 24.7% (inactive) | 12.9% |
| Cc1cc(N2CCN(C)CC2)nc2ccc(NC(=O)c3ccc(Br)o3)cc12 | 0% (active) | 56.4% |
| CCCCCn1c(=N)n(CC(O)COc2ccccc2OC)c2ccccc21 (stereo not given) | 15% (inactive) | 25.1% |
| CC(C)(C)C1CCc2onc(C(=O)Nc3cnn(Cc4ccc(F)cc4)c3)c2C1 (stereo not given) | 25.8% (inactive) | 3.7% |
| Cc1ccccc1-c1nc(CN2CCC(C(=O)NCCCN3CCOCC3)CC2)c(C)o1 | 78.9% (active) | 13.4% |

| SMILES | side scatter shift (at 100 µM) | side scatter shift (side scatter shift, at 10 µM) |
| --- | --- | --- |
| COc1ccc(-c2cc(C(F)(F)F)nc(N3CCN(C)CC3)n2)cc1 | 25% (inactive) | 13.6% |
| Cc1ccc(OCC(O)Cn2c(=N)n(CCN3CCCCC3)c3ccccc32)cc1 (stereo not given) | 23.1% (active) | 65.5% |
| CCn1c(=O)cc(SCC(=O)NCCCN2CCN(c3ccccc3F)CC2)c2ccccc21 | 0% (active) | 33.5% |
| Cn1c(C(=O)NCCC2=CCCCC2)cc2c(=O)n3ccccc3nc21 | 11.5% (inactive) | 5.75% |
| CCC(CC)C(=O)Nc1cccc(C(=O)NCc2ccco2)c1 | 14.1% (inactive) | 6% |
| CC(C)CCNC(=O)C1CCN(c2nc3ccccc3o2)CC1 | 28.8% (inactive) | 7.65% |
| COc1cccc(-c2cc(C(=O)N3CCCc4ccccc43)no2)c1 | 22.2% (inactive) | 1.8% |
| Cc1cc(NC(=O)c2noc3c2CCc2ccccc2-3)n(-c2ccccc2)n1 | 21.9% (inactive) | 12.4% |
| O=C(NCCCN1CCN(c2cccc(Cl)c2)CC1)c1nc(-c2ccncc2)no1 | 36.1% (inactive) | 2.15% |
| Cc1ccc2c(c1)-c1c(cnn1CC(=O)Nc1ccccc1N1CCN(C)CC1)CO2 | 9.6% (active) | 38% |
| Cc1ccc(C2=Nc3ccccc3NC(C)(c3ccc(C)o3)C2)o1 (stereo not given) | 7.1% (inactive) | 10.1% |
| CCOC(=O)N1CCC(NC(=O)c2cc3c(-c4ccc(Cl)cc4)nn(C)c3s2)CC1 | 22.5% (inactive) | 6.9% |
| Cc1ccc2c(c1)NC(=O)C(CC(=O)NCCCN1CCN(c3cc(C)ccc3C)CC1)O2 (stereo not given) | 30.1% (inactive) | 2.95% |
| Cc1oc(-c2ccc(Cl)cc2)nc1CN1CCC(C(=O)NCc2ccco2)CC1 | 37.1% (inactive) | 9.6% |
| Cc1ccc(CNc2nc3ccccc3n3nnnc23)cc1 | 33.1% (inactive) | 7% |
| CCN(CCNC(=O)C1CCN(Cc2nc(-c3cccc(Cl)c3)oc2C)CC1)c1ccccc1 | 66.7% (inactive) | 31.2% |
| N#CC(C(=O)c1ccco1)c1ccccn1 (stereo not given) | 2.5% (inactive) | 10.3% |
| Cc1ccc(Cl)cc1N1CCN(C(=O)c2cc3c(=O)n(C)c4ccccc4c3n2C)CC1 | 12.9% (inactive) | 22.5% |
| COc1ccc2c(c1)CCc1c(C(=O)Nc3cc(C)n(Cc4ccc(Cl)cc4)n3)noc1-2 | 37.2% (inactive) | 7.45% |
| O=C(CSc1nc2sc3c(c2c(=O)n1-c1ccccc1)CCCC3)NCc1ccco1 | 24% (inactive) | 4.3% |
| CCOC(=O)C1CCN(c2nc3ccccc3nc2C(C#N)C(=O)OCCOC)CC1 (stereo not given) | 11.8% (inactive) | 3.1% |
| Cc1oc(-c2ccccc2F)nc1CN1CCC(C(=O)NCc2cccs2)CC1 | 39.3% (inactive) | 6.3% |
| Cc1ccccc1OCc1nc(-c2ccc(NC(=O)c3ccc4c(c3)OCO4)cc2)no1 | 32.3% (inactive) | 4.6% |
| CCOc1cccc(-c2nnc3n2N=C(c2cc(OC)ccc2OC)CS3)c1 | 0% (inactive) | 14.1% |
| COc1ccc(-c2nc(CN3CCC(C(=O)N4CCc5ccccc54)CC3)c(C)o2)cc1OC | 12.5% (inactive) | 2.7% |
| O=C(NCC(c1cccnc1)N1CCOCC1)c1cccc(Cl)c1 (stereo not given) | 11.4% (inactive) | 13.9% |
